HCMV antiviral: blocks human cytomegalovirus replication. 4.5% of 410,000 active. AID 1259415. HFF cells, HCMV-luciferase reporter, 72 h; hits give low values. activity change, negative = inhibition, % at 57.5 µM; in the data active = activity change below about -60%; inconclusive = no clear call, values can overlap the other calls; inactive = above about -39%
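Two compound doses tested in HFFs infected with HCMV-luciferase, MOI 1 PFU/cell, 72 h at 37C. Lysate luminescence read with OneGlo; data normalized against buffer-only and 10uM Salinomycin inhibitor controls.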
HCV inhibitor: inhibitors of hepatitis C virus infection; Potency, µM (series often up to 41.8 µM), without a hit: at the top dose activity change, negative = inhibition, usual class: inhibitors; 3.4% of 340,000 active; AID 651820; Huh7.5.1 HCVcc-Cre infection, luciferase reporter, 44 h; active = well fitted inhibition curve with a large enough effect; inconclusive = small, poorly fitted or top-dose-only effect, or another doubt; inactive = no such curve, though single readings can be large or run the other way; note: potency is the fitted concentration of half-maximal effect
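Whole-lifecycle infectious HCVcc-Cre system; cells 1,000/well, compound then virus (~0.5 moi) added 4 h after plating, 44 h culture. Luciferase read 15 sec following 15 min substrate incubation, room temp.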
Marburg entry inh: blocks Marburg virus binding to or entry into cells. Marburg virus pseudotyped entry inhibition, cell reporter. AID 540276. 1.8% of 300,000 active. Potency, µM (highest dose often 37.8 µM), for the others: at the top dose activity change, negative = inhibition, most hits filed as inhibitors; calls by dose curve; tested in HEK293 cells; note: potency is the fitted concentration of half-maximal effect
FMDV antiviral: foot and mouth disease virus antiviral activity. FMDV antiviral cell-based qHTS. Potency, µM (doses to about 57.9 µM), without a hit: top-dose activity change, negative = inhibition, actives largely listed as inhibitors. 1.2% of 410,000 active. AID 1159524; calls by dose curve; tested in HEK293T cells; note: read-out not given here; potency is the fitted concentration of half-maximal effect; nearly all actives have a fitted effect of over 45% in size
LASV entry inh: blocks Lassa virus binding to or entry into cells | Lassa virus pseudotype entry inhibition, cell reporter | Potency, µM (titrated, usually from 37.9 µM), without a hit: at the top dose activity change, negative = inhibition, usual class: inhibitors | 1.2% of 300,000 active; calls by dose curve; tested in HEK293 cells; note: potency is the fitted concentration of half-maximal effect; nearly all actives have a fitted effect of over 50% in size
* = called active by the depositor; ! = a repeat was not active; [ ] = remark or other dose. Most compounds without a hit are left out; they make up all but 7.9% or so of the library. % is set by controls: 0 for no effect and ±100 for the full control effect.

What do the screens show for `COC(=O)c1c(NC(=O)c2cccnc2)sc(C)c1C`?
HCV inhibitor: 10µM*; Marburg entry inh: -1.7%; FMDV antiviral: inconclusive; LASV entry inh: 20.0%

How did CN(C)c1ccc(CC2C(=O)Nc3ccccc32)cc1 (stereo unspecified) do in these assays?
HCMV antiviral: -63.3*; HCV inhibitor: 5.1%; Marburg entry inh: 24.6%[46.1 µM]; FMDV antiviral: 49.7%; LASV entry inh: -8.6%

What do the screens show for `CCCCNC(=O)Nc1ccc([C@@](O)(C(=O)OCC)C(F)(F)F)cc1`?
Marburg entry inh: -1.1%

What do the screens show for `CCCC(=O)n1nc(-c2ccco2)nc1NCc1ccccc1Cl`?
HCMV antiviral: 20.5; Marburg entry inh: inconclusive; FMDV antiviral: 31.4%; LASV entry inh: 13.8%[46.1 µM]

How did COc1ccc2nc(NC(=O)c3nc(SC(C)C)ncc3Cl)sc2c1 do in these assays?
HCMV antiviral: 2.5; Marburg entry inh: inconclusive; FMDV antiviral: -16.5%; LASV entry inh: 16.7%[46.1 µM]

What do the screens show for `O=C(Cc1ccccc1)Nc1ccccc1C(=O)N1CCCCC1`?
HCMV antiviral: -34.3; HCV inhibitor: -11.2%; FMDV antiviral: 11.4%

How did Clc1cccc(Cl)c1CO/N=C/c1c(-c2ccccc2)nc2n1CCS2 do in these assays?
HCMV antiviral: inconclusive; HCV inhibitor: inconclusive; Marburg entry inh: 20.6µM*; FMDV antiviral: -6.5%; LASV entry inh: inconclusive

How did COc1cccc2c1C(=N)c1c(O)c3c(c(O)c1C2=O)CC(O)(C(C)=O)CC3OC1CC(N)C(O)C(C)O1 (stereo unspecified) do in these assays?
HCV inhibitor: inconclusive; Marburg entry inh: 0.355µM*; FMDV antiviral: inconclusive; LASV entry inh: 0.631µM*

Results for CCC(=O)N1CCc2cc(S(=O)(=O)NCCC(=O)Nc3ccc(C)cc3C)ccc21 ?
HCMV antiviral: -15.6; Marburg entry inh: 6.3%[46.1 µM]; FMDV antiviral: -12.4%; LASV entry inh: 3.1%[46.1 µM]

What do the screens show for `COc1ccccc1NC(=O)CCNS(=O)(=O)c1ccc2c(c1)CCN2C(=O)C1CC1`?
HCMV antiviral: -7.8; FMDV antiviral: -2.5%; LASV entry inh: inconclusive

How did COc1ccc(C(=O)NC(Nc2ccccc2)C(Cl)(Cl)Cl)cc1 (stereo unspecified) do in these assays?
HCMV antiviral: inconclusive; HCV inhibitor: 7.94µM*; Marburg entry inh: -17.4%; FMDV antiviral: -23.7%; LASV entry inh: -26.6%

What do the screens show for `O=C(OC1CCCCC1)c1ccc(NC(=O)C2CCCCC2)cc1`?
HCMV antiviral: -12.2; HCV inhibitor: 25.1µM*; Marburg entry inh: inconclusive; FMDV antiviral: -24.0%; LASV entry inh: inconclusive

How did COCCNC(=S)N/N=C(\C)CCc1ccc2c(c1)OCO2 do in these assays?
HCMV antiviral: -67.1*; HCV inhibitor: -20.4%; Marburg entry inh: 5.5%[46.1 µM]; FMDV antiviral: -1.0%; LASV entry inh: -1.9%[46.1 µM]

How did CCCCOc1ccccc1NC(=O)c1scc2c1OCCO2 do in these assays?
HCMV antiviral: -27.9; HCV inhibitor: 12.6µM*; Marburg entry inh: inconclusive; FMDV antiviral: inconclusive; LASV entry inh: inconclusive

Results for CC(=O)c1cccc(N=Nc2c(C)[nH]c3ccccc23)c1 ?
HCMV antiviral: 18.5; HCV inhibitor: inconclusive; Marburg entry inh: -15.0%; FMDV antiviral: 46.3%; LASV entry inh: 17.2%

Results for COCCN1CCC(CNCc2cn[nH]c2-c2ccc(C)c(C)c2)C1 (stereo unspecified) ?
HCMV antiviral: 30.3; HCV inhibitor: inconclusive; FMDV antiviral: -17.8%

How did CC(C)N(C(=O)Cn1cc(S(=O)(=O)CC(=O)Nc2ccccc2)c2ccccc21)C(C)C do in these assays?
HCMV antiviral: -7.5; HCV inhibitor: 6.9%; Marburg entry inh: 0.6%; FMDV antiviral: 16.1%; LASV entry inh: 0.6%

What do the screens show for `COc1cnc(SC)nc1Nc1ccc(C#N)cc1`?
HCMV antiviral: -34.7; HCV inhibitor: 22.4µM*; FMDV antiviral: -15.2%

What do the screens show for `O=c1c2cc(N3CCOCC3)ccc2[nH]c(=S)n1CCCN1CCCCCC1`?
HCMV antiviral: 11.2; HCV inhibitor: inconclusive; Marburg entry inh: 18.3µM*; FMDV antiviral: -12.3%; LASV entry inh: -2.1%

Results for Cc1ccc(NCc2ccccc2-c2nnc(-c3ccccc3Cl)o2)c(C)c1 ?
HCMV antiviral: 3.7; Marburg entry inh: 9.6%[46.1 µM]; FMDV antiviral: 41.6%; LASV entry inh: 4.6%[46.1 µM]

How did CCOc1ccc(NC(=O)CSc2ccccc2N)cc1 do in these assays?
HCMV antiviral: 81.8; HCV inhibitor: -14.2%; Marburg entry inh: 3.55µM*; FMDV antiviral: 73.4%

How did CCCn1cc(S(=O)(=O)c2cc(C)ccc2C)c(=O)c2cc(F)c(N3CCOCC3)cc21 do in these assays?
HCMV antiviral: 29.0; FMDV antiviral: 33.6%; LASV entry inh: -3.6%[46.1 µM]

What do the screens show for `O=C(CCCl)N1c2ccccc2C=Cc2ccccc21`?
HCMV antiviral: -71.4*; HCV inhibitor: inconclusive; FMDV antiviral: -4.7%

How did CC(C)NC[C@@H](O)COc1cccc2[nH]ccc12 do in these assays?
Marburg entry inh: inconclusive; FMDV antiviral: -4.7%

What do the screens show for `CCCCCCCNC(=O)C1(CC2CC(c3ccc(Cl)cc3)=NO2)CCN(C(=O)Cc2ccc(F)cc2)CC1` (stereo unspecified)?
HCMV antiviral: 19.6; HCV inhibitor: 15.2%; FMDV antiviral: -7.1%

Results for O=C(Nc1ccc(CN2CCOCC2)cc1)c1ccc(Cl)cc1Cl ?
HCMV antiviral: -37.9; HCV inhibitor: 10µM*; FMDV antiviral: -10.5%

How did Cc1ccc(CNC(=O)c2ccc3nc4[nH]c5ccccc5c4nc3c2)cc1 do in these assays?
HCMV antiviral: -101.9*; HCV inhibitor: 4.0%; Marburg entry inh: -14.9%; LASV entry inh: -6.1%

Results for CCN1C(=O)CC(CC(=O)N2CCC(c3nc4ccc(F)cc4[nH]3)CC2)(c2ccccc2C)C1=O (stereo unspecified) ?
FMDV antiviral: -11.1%

How did O=C(c1cn(C2CCCN(Cc3cccc(Oc4ccccc4)c3)C2)nn1)N1CCCC1 (stereo unspecified) do in these assays?
FMDV antiviral: 0.7%

What do the screens show for `O=C1c2ccccc2CN2C(=O)c3ccccc3CN12`?
HCMV antiviral: -21.3; Marburg entry inh: -6.0%; FMDV antiviral: -6.2%; LASV entry inh: 1.0%

How did CC1Sc2ccc(S(=O)(=O)CCC(=O)N3CCN(c4ccccc4F)CC3)cc2NC1=O (stereo unspecified) do in these assays?
HCMV antiviral: -69.9*; HCV inhibitor: inconclusive; Marburg entry inh: inconclusive; FMDV antiviral: inconclusive; LASV entry inh: inconclusive
